In the library only some 2.4% were active in any assay of this set; here they are far more common.
TDP1 inh = TDP1 (human) enzyme inhibition; recombinant TDP1, AlphaScreen DNA substrate cleavage; Potency, µM (doses to about 130 µM), without a hit: at the highest dose activity change, negative = inhibition, hits mostly inhibitors; hit rate 0.28% among 350,000; also: % is scaled to controls: 0 for no effect and ±100 for the full control effect; nearly all actives have a fitted effect of over 40% in size
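Here, a 5' biotin and 3' phosphotyrosine-FITC DNA oligonucleotide reports Tdp1 activity: intact substrate bridges AlphaScreen beads, while cleavage leaves a 3' phosphate and drops signal. All incubations at room temperature.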
POLB inh = inhibitors of human DNA polymerase beta | P06746 | Pol beta primer extension/strand displacement, fluorescence kinetic | Potency, µM (highest dose often 114 µM), inactives show at the top dose activity change, negative = inhibition, most hits filed as inhibitors | hit rate 1.3% among 340,000 | AID 485314; also: % is scaled to controls: 0 for no effect and ±100 for the full control effect
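Homogeneous kinetic assay of primer extension and strand displacement by 10 nM Pol beta, preincubated 15 min at room temperature with compound before 50 nM substrate (final) was added. Read at 0 and 10 min; four-parameter Hill fit.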
POLK inh = blocks human DNA polymerase kappa activity; Potency, µM (titrated, usually from 107 µM), inactives show top-dose activity, negative = inhibition, hits mostly inhibitors; hit rate 0.53% among 400,000; purified Pol kappa, fluorescent DNA synthesis assay, 10 min; AID 588579; also: % is scaled to controls: 0 for no effect and ±100 for the full control effect
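First, compounds were pin-transferred onto 10 nM Pol kappa. After 15 min at room temperature, substrate was added to 50 nM final. Fluorescence was then measured kinetically at 0 and 10 min.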
Pol eta inh = DNA polymerase eta (human) inhibition; recombinant Pol eta, fluorescent DNA replication assay; AID 588591; hit rate 1.2% among 390,000; Q9Y253; Potency, µM (doses to about 114 µM), inactives show top-dose activity change, negative = inhibition, actives largely listed as inhibitors; also: % is scaled to controls: 0 for no effect and ±100 for the full control effect
Target sequence (Q9Y253 whole entry, looked up): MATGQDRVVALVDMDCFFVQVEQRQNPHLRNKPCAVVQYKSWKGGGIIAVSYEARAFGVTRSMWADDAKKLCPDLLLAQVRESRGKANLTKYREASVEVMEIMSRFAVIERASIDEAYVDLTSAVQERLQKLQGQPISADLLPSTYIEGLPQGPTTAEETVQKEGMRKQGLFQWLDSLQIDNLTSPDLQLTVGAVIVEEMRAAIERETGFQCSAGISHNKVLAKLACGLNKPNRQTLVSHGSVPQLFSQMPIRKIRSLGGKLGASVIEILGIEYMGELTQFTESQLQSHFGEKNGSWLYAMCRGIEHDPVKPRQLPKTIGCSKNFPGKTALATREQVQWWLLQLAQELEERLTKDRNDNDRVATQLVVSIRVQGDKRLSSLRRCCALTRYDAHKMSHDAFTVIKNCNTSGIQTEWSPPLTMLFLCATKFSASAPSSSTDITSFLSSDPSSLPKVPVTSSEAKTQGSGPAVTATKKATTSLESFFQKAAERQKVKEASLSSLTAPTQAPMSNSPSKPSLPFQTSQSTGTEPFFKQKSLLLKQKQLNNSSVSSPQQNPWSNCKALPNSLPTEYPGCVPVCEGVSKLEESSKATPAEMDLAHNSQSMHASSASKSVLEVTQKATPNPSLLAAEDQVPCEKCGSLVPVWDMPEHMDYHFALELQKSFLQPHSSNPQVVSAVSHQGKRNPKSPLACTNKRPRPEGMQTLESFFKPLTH
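Pol eta at 10 nM preincubated with compounds 15 min at room temperature; reaction started with fluorescent substrate (50 nM final) and read kinetically at 0 and 10 min.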
Pol iota inh = DNA polymerase iota (human) inhibition. Potency, µM (series often up to 115 µM), inactives show top-dose activity, negative = inhibition, usual class: inhibitors. Pol iota fluorescent replication assay, 10 min. AID 588590. Q9UNA4. hit rate 1% among 390,000
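Pol iota at 10 nM preincubated 15 min with compounds at room temperature; reaction started with fluorescent substrate, 50 nM final. Fluorescence read kinetically at 0 and 10 min; buffer-only wells as negative control.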
* marks the source's active call; other numbers are inactive results; ? = inconclusive; . = not tested or not shown; [ ] = dose if it differs, or a comment. Calls follow the shape of the dose curve; as a rule, active = well fitted curve in the direction sought with a large enough effect; inconclusive = small, poorly fitted or top-dose-only effect, or another doubt; inactive = no such curve, though single readings can be large; an effect the other way counts as inactive or inconclusive. Potency is read from the fitted curve at half-maximal effect.

SMILES	TDP1 inh	POLB inh	POLK inh	Pol eta inh	Pol iota inh
C=CC(=O)Oc1ccc(N2Cc3ccccc3C2=O)cc1	.	.	-38.0%	31.6µM*	39.8µM*
O=C(Cn1cnc2sc(-c3ccccc3)cc2c1=O)NCc1ccccc1	6.0%	?	-6.9%	-10.2%	?
COCCCNC(=O)c1oc2c(c1C)-c1nn(Cc3ccccc3Cl)cc1CC2	1.3%	1.5%	-0.1%	0.5%	2.1%
O=C(Nc1cccc(C(F)(F)F)c1)c1ccc2nc(-c3ccco3)c(-c3ccco3)nc2c1	-4.9%	10µM*	44.7µM*	8.91µM*	15.8µM*
CCCCC1=CC2=C(c3ccco3)C(=O)C(C)(OC(=O)c3ccc(OC)cc3)C(=O)C2=CN1CCc1ccccn1 (centres undefined)	3.2%[12.3 µM]	50.1µM*	-14.9%	-24.4%	11.2µM*
CC1Cc2cc(/C(O)=C3/C(=O)C(=O)N(CC4CCCO4)C3c3ccco3)ccc2O1 (centres undefined)	.	22.4µM*	-25.1%	14.1µM*	?
COc1ccc(NC(=O)CCCc2nnc3n(C(C)C)c(=O)c4sccc4n23)cc1Cl	2.6%	0.0%	10.1%	-18.9%	18.2%
CCOc1ccc(N=C2NC(=O)S/C2=C\c2ccc(N(C)C)cc2)cc1	6.9%	3.0%	-4.9%	79.4µM*	?
CCCCC1=CC2=C(c3ccco3)C(=O)C(C)(OC(=O)c3ccc(OC)cc3)C(=O)C2=CN1Cc1ccc2c(c1)OCO2 (centres undefined)	6.2%[12.3 µM]	35.5µM*	-7.3%	5.7%	?
O=C(C=Cc1ccccc1)CC(c1ccccc1)N1CCOCC1 (centres undefined)	.	.	-9.2%	?	20µM*
CC(=O)N[C@H]1CSSC[C@@H](C(=O)N2CCC[C@H]2C(=O)N2CCC[C@H]2C(=O)N[C@@H](CCCCN)C(=O)N[C@@H](CC(=O)O)C(N)=O)NC(=O)CNC(=O)[C@H](Cc2c[nH]c3ccccc23)NC(=O)[C@H](CCCNC(=N)N)NC(=O)[C@@H](Cc2ccc3ccccc3c2)NC(=O)[C@H](Cc2cnc[nH]2)NC(=O)[C@H](CCC(=O)O)NC1=O	17.4%	.	14.8%[60.1 µM]	.	.
Cc1cccc(Cn2cc3c(=O)n(CC(=O)Nc4c(C)cccc4C)nc-3c3cc(F)ccc32)c1	2.8%	3.2%	-14.8%	-7.3%	22.3%
COc1ccc(NC(=O)c2ccc3c(c2)c(C)c(C)n3Cc2ccc(F)cc2)c(OC)c1	7.9%	?	-6.6%	2.5%	16.3%
CCNC(=O)C1CC(=O)N(Cc2ccc3c(c2)OCO3)C(=Nc2ccc(F)cc2)S1 (centres undefined)	-1.1%	?	-7.2%	-0.1%	-9.7%
Cc1nc(NCc2ccccn2)c2c3c(sc2n1)CCCC3	2.8%	-8.6%	-17.0%	-18.8%	35.2%
O=C(N/N=C/c1cc(Br)c(Br)o1)c1cc2ccccc2o1	50.1µM*	?	-20.6%	-17.2%	?
CS(=O)(=O)Nc1cccc(-c2cn3c(n2)SCC3)c1	2.0%	-0.5%	31.6µM*	-3.3%	?
CC(C)(C)C(=O)Nc1cc(-c2cccc(Br)c2)nn1-c1ccccc1	0.0%	-29.0%	-2.9%[60.1 µM]	-26.3%	6.6%
O=C1C=C(O)c2cccc(O)c2C1=O	.	20µM*	?	35.5µM*	?
CC(=C\c1ccco1)/C=C1/SC(=S)N(CC(=O)O)C1=O	.	20µM*	?	39.8µM*	?
COc1ccccc1C1CC(=O)Oc2cc(O)ccc21 (centres undefined)	1.0%[56.1 µM]	.	11.4%	-4.4%	7.1%
COc1ccc(CNC(=O)Cn2nc(-c3ccc4c(c3)OCCO4)ccc2=O)cc1	-5.8%	11.9%	-8.1%	-4.8%	63.1µM*
O=S(=O)(Cc1cc(NCc2ccccc2)nc(-c2ccncc2)n1)c1ccccc1	5.5%	79.4µM*	-2.5%	-8.8%	89.3%
Cc1cnc(C(=O)OCC(=O)c2csc(N3CCCCC3)n2)cn1	-4.1%	44.7µM*	-24.0%	25.1µM*	?
Cc1cc(C)n(CCc2nc(-c3cc4ccccc4o3)cs2)n1	0.0%	2.5%	-11.8%	-24.0%	24.3%
SMILES	TDP1 inh	POLB inh	POLK inh	Pol eta inh	Pol iota inh
O=C(NCc1ccc(F)cc1)c1c(O)c2cccc3c2n(c1=O)CCC3	-5.3%	25.8%	-7.7%	-2.0%	-3.6%
COc1cc(C(=O)O[C@@H]2CC3CC[C@]2(C)C3(C)C)ccc1O	7.5%	.	-3.5%[60.1 µM]	.	.
CC(=O)NC(Cc1ccc([N+](=O)[O-])cc1)C(=O)NCC(N)C(=O)c1ccccc1 (centres undefined)	.	.	-8.3%	.	-9.8%
CCCCCCC[n+]1ccc(/C=C/c2c(C)[nH]c3ccccc23)c2ccccc21	.	.	?	.	79.4µM*
Cc1ccc(Cn2c(=O)n(-c3cccc(C(F)(F)F)c3)c(=O)c3c(C)c(C)sc32)c(C)c1	-1.8%	-3.3%	1.9%	.	25.4%
CCc1ccc(OCc2nnc(-c3ccccc3Br)o2)cc1	50.1µM*	.	-4.2%	-20.3%	7.7%
O=C(O[C@H]1[C@H](Cc2ccccc2)NS(=O)(=O)[C@H]2CC3C=C[C@]12O3)c1ccc(Br)cc1	.	.	-16.1%	.	-1.6%
O=C(Nc1nc2c(F)cc(F)cc2s1)C1CC(=O)N(Cc2ccco2)C1 (centres undefined)	-10.3%	28.2µM*	?	50.1µM*	28.2µM*
Cc1nn(-c2ccccc2)c(C)c1/C=N/NC(=O)c1cc(-c2ccc(Br)s2)[nH]n1	5.3%	-12.3%	5.8%	-9.4%	?
CC(=O)c1ccc(NC(=O)CSc2cn(CC(=O)N3CCCCCC3)c3ccccc23)cc1	5.1%	11.7%	-12.3%	-15.8%	3.5%
Cc1ccc(/C=N/NC(=O)CSCc2ccc(Cl)cc2)cc1	5.1%	2.4%	-19.5%	-11.3%	3.0%
O=C(O)c1cccc2cc(-c3ccccc3)oc(=O)c12	.	8.2%	-4.1%[60.1 µM]	-20.5%	23.8%
COC(=O)c1c(NC(=O)C2COc3ccccc3O2)sc2c1CCN(C(C)=O)C2 (centres undefined)	7.9%	3.3%	-2.4%	?	8.6%
CCc1nnc(NS(=O)(=O)c2ccc(NC(=O)/C=C/c3ccc(OC)cc3OC)cc2)s1	-5.1%	56.2µM*	?	?	?
O=C(c1ccc2c(=O)n3c(nc2c1)CCCCC3)N1CCN(C(c2ccccc2)c2ccccc2)CC1	7.9%	24.2%	-3.1%	-14.0%	89.1µM*
Cc1csc[n+]1CC(=O)c1ccc(I)cc1	.	.	-15.6%	.	-0.3%
COc1cc(C(c2c(C)[nH][nH]c2=O)c2c(C)[nH][nH]c2=O)ccc1OC(=O)c1cccc([N+](=O)[O-])c1	13.7%	10.1%	-17.1%	-7.2%	10µM*
CCOC(=O)c1c(C)[nH]c(C)c1S(=O)(=O)NCC(=O)NCc1ccccc1C	-2.6%	-0.5%	-5.6%	-10.6%	-6.2%
COc1ccc(C(C)NC(=O)CN(c2cc(OC)ccc2OC)S(=O)(=O)c2ccccc2)cc1 (centres undefined)	4.5%	20µM*	-32.2%	?	?
N#CCNC(=O)c1nn2c(C(F)(F)F)cc(-c3ccccc3)nc2c1Br	.	14.6%	-7.3%	-22.4%	163.0%
Cc1ccc(C2C(C#N)=C(N)SC(N)=C2C#N)cc1	3.1%	0.1%	-10.4%	-4.5%	3.3%
Cn1c(SCC(=O)c2ccccc2)nnc1-c1ccncc1	-2.9%	-26.9%	-12.3%	-9.5%	75.0%
O=C(Nc1ccc2nc(-c3ccco3)c(-c3ccco3)nc2c1)NC1CC1	3.16µM*	3.55µM*	10µM*	1.26µM*	1.26µM*
